# Data: PubChem BioAssay
# Active and inactive are the calls of the source. Unless noted, the rule behind the calls is not given here.
# Assays:
# [1] = anti-His antibody binders, primary screen, artefact control for SMM control protein annotation, biochemical, small-molecule microarray, 635 nm fluorescence (AID 1128); conditions: anti-His Alexa647 antibody binding, higher = more signal;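 note: score merges feature fluorescence with signal-to-noise for each printed compound spot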
# [2] = tested on: Human papillomavirus type 1a E7 protein (residues 1-88); assay: HPV1a E7 small-molecule binders, primary screen, biochemical, small-molecule microarray, residues 1-88, 635 nm (AID 1129); conditions: small-molecule microarray binding, fluorescence 635 nm; higher = more signal
# [3] = target: Focal adhesion kinase 1 (Homo sapiens) (UniProt Q05397); assay: small-molecule microarray binders of FAK, primary screen, biochemical, 635/667 nm fluorescence, BSA, DTT (AID 1130); conditions: PTK2 binding, 635 nm fluorescence, higher = more signal;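 note: composite of spot emission at 667 nm and signal to noise over triplicate slides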
# Focal adhesion kinase 1 (Homo sapiens), sequence (Q05397 whole entry, looked up): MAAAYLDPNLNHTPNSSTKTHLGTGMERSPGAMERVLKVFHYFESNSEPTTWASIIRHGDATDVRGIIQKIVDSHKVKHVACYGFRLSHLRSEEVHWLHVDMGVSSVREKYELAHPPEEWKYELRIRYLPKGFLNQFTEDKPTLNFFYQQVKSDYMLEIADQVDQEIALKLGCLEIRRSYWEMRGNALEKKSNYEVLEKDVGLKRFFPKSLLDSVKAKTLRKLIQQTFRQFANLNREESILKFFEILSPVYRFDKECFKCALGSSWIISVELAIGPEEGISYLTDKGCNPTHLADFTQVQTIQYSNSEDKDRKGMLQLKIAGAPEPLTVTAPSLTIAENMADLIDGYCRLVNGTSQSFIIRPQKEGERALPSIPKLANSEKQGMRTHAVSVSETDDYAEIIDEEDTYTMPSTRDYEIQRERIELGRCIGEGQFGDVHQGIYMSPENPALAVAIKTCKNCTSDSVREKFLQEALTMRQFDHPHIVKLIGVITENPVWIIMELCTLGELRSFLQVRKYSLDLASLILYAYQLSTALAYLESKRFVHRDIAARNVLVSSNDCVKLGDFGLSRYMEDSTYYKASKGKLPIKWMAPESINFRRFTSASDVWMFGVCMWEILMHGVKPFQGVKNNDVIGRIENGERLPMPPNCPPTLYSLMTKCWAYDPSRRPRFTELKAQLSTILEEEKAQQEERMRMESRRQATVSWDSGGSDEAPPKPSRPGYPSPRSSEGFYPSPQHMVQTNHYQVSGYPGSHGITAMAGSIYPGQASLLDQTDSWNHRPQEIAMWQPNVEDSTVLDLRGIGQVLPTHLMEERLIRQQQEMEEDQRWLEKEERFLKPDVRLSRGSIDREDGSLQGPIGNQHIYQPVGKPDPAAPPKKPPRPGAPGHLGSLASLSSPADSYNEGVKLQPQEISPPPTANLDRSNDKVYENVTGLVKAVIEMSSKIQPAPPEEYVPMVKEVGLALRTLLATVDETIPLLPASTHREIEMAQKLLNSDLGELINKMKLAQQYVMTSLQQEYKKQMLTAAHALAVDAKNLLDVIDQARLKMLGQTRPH
# [4] = tested on: Fibrinogen (Alexa647-labelled); assay: fibrinogen binders on compound microarrays, profiling panel, artefact control for SMM control-protein annotation, biochemical, small-molecule microarray, 635/667 nm fluorescence (AID 1131); conditions: fibrinogen-A647 binding fluorescence, higher = more signal;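 note: z-score merges 667 nm fluorescence with per-spot signal-to-noise over triplicate slides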
# [5] = target: Follistatin (Homo sapiens) (UniProt P19883); assay: follistatin binders on small-molecule microarrays, primary screen, biochemical, small-molecule microarray, 635/667 nm fluorescence (AID 1132); conditions: FST binding, 635 nm fluorescence, higher = more signal
# Follistatin (Homo sapiens), sequence (P19883 whole entry, looked up): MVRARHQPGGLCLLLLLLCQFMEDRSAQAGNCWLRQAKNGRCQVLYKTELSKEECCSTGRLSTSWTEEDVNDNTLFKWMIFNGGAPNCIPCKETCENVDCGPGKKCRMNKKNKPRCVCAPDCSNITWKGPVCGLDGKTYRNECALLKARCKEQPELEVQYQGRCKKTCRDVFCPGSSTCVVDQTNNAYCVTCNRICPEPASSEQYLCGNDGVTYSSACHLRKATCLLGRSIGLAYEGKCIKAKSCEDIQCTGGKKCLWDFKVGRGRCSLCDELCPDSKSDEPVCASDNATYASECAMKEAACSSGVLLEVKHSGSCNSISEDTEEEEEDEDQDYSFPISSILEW
# [6] = target: Fibroblast growth factor 2 (Homo sapiens) (UniProt P09038); assay: FGF2 binders on small-molecule microarrays, primary screen, biochemical, small-molecule microarray, 635/667 nm fluorescence (AID 1133); conditions: small-molecule microarray binding, FGF2, fluorescence 635/667; higher = more signal
# Fibroblast growth factor 2 (Homo sapiens), sequence (P09038 whole entry, looked up): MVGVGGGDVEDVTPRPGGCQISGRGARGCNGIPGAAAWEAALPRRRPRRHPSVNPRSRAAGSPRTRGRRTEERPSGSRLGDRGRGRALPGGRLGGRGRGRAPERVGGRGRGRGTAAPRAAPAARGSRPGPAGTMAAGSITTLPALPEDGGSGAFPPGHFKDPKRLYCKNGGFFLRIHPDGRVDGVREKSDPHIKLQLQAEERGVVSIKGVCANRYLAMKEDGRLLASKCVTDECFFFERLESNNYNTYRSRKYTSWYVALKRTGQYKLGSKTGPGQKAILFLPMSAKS
# [7] = mitochondrial membrane potential change in A549 cells, profiling panel, cell-based, JC-1 fluorescence, basal, 24 h, 100 nL (AID 1138); conditions: higher = more signal;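 note: A549 lung adenocarcinoma cells under basal conditions with no added stimulus; test concentration not given here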
# Lefty1 = Lefty1 binders on small-molecule microarrays, primary screen, biochemical, small-molecule microarray, 635/667 nm fluorescence (AID 1139); conditions: small-molecule microarray binding, fluorescence 635/667; higher = more signal
# [8] = tested on: wheat germ agglutinin (Triticum aestivum), Alexa647-labelled; assay: wheat germ agglutinin binders on compound microarrays, profiling panel, artefact control for SMM control-protein annotation, biochemical, small-molecule microarray, 635/667 nm fluorescence (AID 1140); conditions: WGA-A647 binding, 635 nm fluorescence, higher = more signal;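 note: score merges 667 nm feature emission with signal to noise over triplicate slides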
# [9] = target: Luciferin 4-monooxygenase (Photinus pyralis) (UniProt P08659); assay: firefly luciferase enzyme inhibitors, primary screen, biochemical, luminescence, purified enzyme, 2006 set (AID 1141); conditions: SteadyGlo luminescence, 30 min, higher = more signal, called active from +8 up or from −8 down;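 note: cell-free assay with purified firefly luciferase at 100 ng per well in PBS; test concentration not given here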
# Luciferin 4-monooxygenase (Photinus pyralis), sequence (P08659 whole entry, looked up): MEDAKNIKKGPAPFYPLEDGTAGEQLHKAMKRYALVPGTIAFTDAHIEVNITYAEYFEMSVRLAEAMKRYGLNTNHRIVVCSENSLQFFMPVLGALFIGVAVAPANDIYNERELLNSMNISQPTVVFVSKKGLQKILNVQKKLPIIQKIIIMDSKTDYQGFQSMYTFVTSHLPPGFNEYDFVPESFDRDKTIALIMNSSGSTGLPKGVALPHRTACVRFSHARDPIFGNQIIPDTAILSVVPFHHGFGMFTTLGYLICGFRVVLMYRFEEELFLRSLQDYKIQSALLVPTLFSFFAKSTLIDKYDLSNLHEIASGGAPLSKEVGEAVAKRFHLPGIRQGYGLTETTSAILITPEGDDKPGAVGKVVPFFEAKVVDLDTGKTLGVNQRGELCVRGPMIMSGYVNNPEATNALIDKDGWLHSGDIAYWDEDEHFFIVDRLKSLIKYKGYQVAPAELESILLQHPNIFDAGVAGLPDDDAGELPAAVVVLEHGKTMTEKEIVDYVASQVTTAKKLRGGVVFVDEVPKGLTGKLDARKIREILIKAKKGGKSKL
# [10] = tested on: Wnt5a (protein binding on small-molecule microarray); assay: Wnt5a binders on small-molecule microarray, primary screen, biophysical, 635/667 nm fluorescence (AID 1142); conditions: 635 nm fluorescence, higher = more signal;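 note: fluorescence read at 667 nm with signal to noise per printed feature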
# [11] = cell viability in Huh7 cells, primary screen, cytotoxicity control for HCV replication inhibitor project, CellTiter-Glo luminescence, basal, 48 h (AID 1143); conditions: Huh7 HCV replicon, higher = more signal, called active from +8 up or from −8 down;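 note: Huh7 hepatoma cells carrying a hepatitis C replication reporter with no stimulus; test concentration not given here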
# [12] = P. aeruginosa biofilm formation inhibitors, primary screen, PAO1 strain, BacTiter-Glo luminescence, LB-PBS (AID 1144); conditions: 12 h, higher = more signal
# [13] = CREB reporter modulators without forskolin, primary screen, cell-based, PC12, CRE-LacZ reporter, unstimulated (AID 1145); conditions: no forskolin, luminescence, 4.5 h, higher = more signal, called active from +8 up or from −8 down
# [14] = CREB reporter modulators under forskolin, primary screen, cell-based, PC12, CRE-LacZ reporter, forskolin-stimulated (AID 1146); conditions: luminescence, 4.5 h, higher = more signal, called active from +8 up or from −8 down;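 note: PC12 cells with 6xCRE LacZ reporter stimulated by forskolin 10 µM; beta-galactosidase reporter signal reflecting CREB driven transcription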
# [15] = target: Streptavidin (Streptomyces avidinii) (UniProt P22629); assay: streptavidin binders on small-molecule microarray, primary screen, artefact control for SMM compound annotation, biophysical, 635/667 nm fluorescence (AID 1147); conditions: streptavidin binding, higher = more signal;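 note: signal reflects streptavidin binding to arrayed compounds as a control protein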
# Streptavidin (Streptomyces avidinii), sequence (P22629 whole entry, looked up): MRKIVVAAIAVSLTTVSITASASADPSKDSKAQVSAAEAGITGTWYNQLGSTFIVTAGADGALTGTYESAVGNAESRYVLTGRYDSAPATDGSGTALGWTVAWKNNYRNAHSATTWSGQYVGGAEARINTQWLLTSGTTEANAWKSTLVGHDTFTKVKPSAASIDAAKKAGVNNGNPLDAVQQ
# [16] = small-molecule binders of probe aInhba, primary screen, biochemical, small-molecule microarray, 635/667 nm fluorescence (AID 1148); conditions: higher = more signal;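 note: score merges 667nm spot fluorescence with signal-to-noise for antibody binding to printed compounds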
# Torsin-1A (Homo sapiens) [17] = target: Torsin-1A (Homo sapiens) (UniProt O14656); assay: torsin A binders from cell lysate, primary screen, small-molecule microarray, wild-type, 635/667 nm (AID 1149); conditions: COS7 hTOR1A-WT lysate, 635 nm fluorescence, higher = more signal
# Torsin-1A (Homo sapiens), sequence (O14656 whole entry, looked up): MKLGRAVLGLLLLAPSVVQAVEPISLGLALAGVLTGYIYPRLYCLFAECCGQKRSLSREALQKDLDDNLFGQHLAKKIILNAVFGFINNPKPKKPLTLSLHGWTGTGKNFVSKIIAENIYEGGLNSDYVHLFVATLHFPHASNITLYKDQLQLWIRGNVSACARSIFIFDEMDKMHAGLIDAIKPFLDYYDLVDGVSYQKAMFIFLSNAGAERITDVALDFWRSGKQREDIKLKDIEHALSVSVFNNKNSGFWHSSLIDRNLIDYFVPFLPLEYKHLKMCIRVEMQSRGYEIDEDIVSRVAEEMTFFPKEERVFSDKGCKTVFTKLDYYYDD
# Torsin-1A (Homo sapiens) [18] = target: Torsin-1A (Homo sapiens) (UniProt O14656); assay: small-molecule binders of mutant TOR1A in lysate, primary screen, cell lysate, small-molecule microarray, COS7 lysate, 635/667 nm fluorescence (AID 1150); conditions: COS7 hTOR1A mutant lysate, 635 nm fluorescence, higher = more signal;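 note: score pools 667 nm emission and signal to noise measuring lysate protein binding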
# [19] = tested on: Sonic hedgehog protein (Shh); assay: small-molecule binders of Shh protein, primary screen, biochemical, small-molecule microarray, 635/667 nm fluorescence (AID 1151); conditions: small-molecule microarray binding, 635 nm fluorescence; higher = more signal;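 note: Shh protein binding to compounds spotted on small-molecule microarray slides; score combines spot fluorescence intensity with signal-to-noise across triplicate slides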
SMILES,composite z-score [1],composite z-score [2],composite z-score [3],composite z-score [4],composite z-score [5],composite z-score [6],z-score [7],composite z-score (Lefty1),composite z-score [8],z-score [9],composite z-score [10],z-score [11],z-score [12],z-score [13],z-score [14],composite z-score [15],composite z-score [16],composite z-score (Torsin-1A (Homo sapiens) [17]),composite z-score (Torsin-1A (Homo sapiens) [18]),composite z-score [19]
O=C1O[C@@H](c2ccccc2)[C@@H](c2ccccc2)N2[C@@H](c3ccc(O)cc3)[C@]3(C(=O)Nc4ccc(C#CC5(O)CCCCCC5)cc43)[C@@H](C(=O)N3CCN(c4ncccn4)CC3)[C@H]12,1.69,1.22,0.56,0.925,0.642,0.385,-0.243,0.441,0.601,1.04 (inactive),0.149,-1.37 (inactive),-0.775 (inactive),-0.231 (inactive),0.204 (inactive),0.849,-0.144,1.42,0.743,0.358
O=C(NCc1ccccc1)[C@]1(Cc2ccccc2)N=C(c2ccc(OCCCO)cc2)O[C@@H]1c1ccccc1,2.31,1.2,0.121,0.817,-0.0037,-0.0759,2,-0.501,0.648,-0.794 (inactive),0.53,-4.62 (inactive),-0.621 (inactive),-0.0576 (inactive),-1.02 (inactive),0.621,0.0053,-0.0377,0.621,-0.468
CCOC(=O)C1=CC[C@@H](c2ccc(N(CC)CC)cc2)N(S(=O)(=O)c2ccc(C)cc2)[C@H]1c1ccc([N+](=O)[O-])cc1,0.479,0.836,0.718,0.403,-0.35,-1.18,1.53,-0.863,0.516,0.719 (inactive),-0.383,-3.45 (inactive),0.858 (inactive),-0.583 (inactive),0.619 (inactive),1.08,-0.0332,-1,-0.101,-0.438
[N-]=[N+]=NCc1ccccc1C[C@]1(C(=O)NCCN2CCOCC2)COC(c2ccc(OCCCO)cc2)=N1,0.293,1.24,0.815,1.02,0.953,0.152,1.88,0.346,0.783,-0.851 (inactive),0.315,-2.41 (inactive),-0.0639 (inactive),2.64 (inactive),-0.664 (inactive),0.837,0.161,0.969,0.645,-0.204
C=C(C(=O)CC[C@H](OC(=O)c1cccnc1)c1ccc(OCCO)cc1)C(C)C,0.423,0.54,0.091,0.917,1.05,0.859,0.531,1.31,-0.052,-2.26 (inactive),0.287,-2.33 (inactive),0.143 (inactive),17.9 (active),2.79 (inactive),0.548,-0.0857,1.12,0.541,1.47
O=C1NC(=O)C2C1C=CC(C(O)c1ccc3c(c1)OCO3)N2Nc1ccc(Cl)cc1Cl (stereo not given),1.24,0.453,0.822,0.0542,0.579,-0.0317,0.512,0.194,0.698,-0.109 (inactive),-0.002,-0.0416 (inactive),-0.238 (inactive),0.0501 (inactive),-0.329 (inactive),0.347,0.249,0.0858,-0.446,-0.116
COc1cccc(C)c1NC(=O)O[C@H]1[C@H](OC(=O)Nc2ccccc2)[C@H](OC(=O)Nc2ccccc2)[C@@H](OC)O[C@@H]1CO,1.44,1.26,1.01,0.442,0.615,-0.21,0.138,-0.337,0.861,-0.852 (inactive),0.0166,-5.44 (inactive),0.365 (inactive),0.904 (inactive),-1.49 (inactive),1.69,0.0301,0.513,1.05,0.349
CC(=O)NCCCC[C@@H]1NC(=O)[C@@H]2C[C@H](C(=O)NCCCC[N+](C)(C)C)[C@H](c3cccc(OCCO)c3)N2C1=O,1.5,-0.411,0.164,-1.39,1.4,1.57,-0.251,0.512,0.994,0.0595 (inactive),0.198,-0.283 (inactive),-0.192 (inactive),-0.532 (inactive),-0.441 (inactive),-0.407,-0.0471,2.44,1.83,1.89
COc1ccc(C#Cc2ccc3c(c2)[C@]2(C(=O)N3)[C@H](c3ccc(OCCO)cc3)N3[C@H](c4ccccc4)[C@H](c4ccccc4)OC(=O)[C@H]3[C@@H]2C(=O)N2CCN(c3ncccn3)CC2)cc1,0.197,0.816,0.0451,0.771,1.01,0.0495,-1.38,0.305,0.776,0.713 (inactive),0.0992,-3.47 (inactive),-0.385 (inactive),0.0653 (inactive),-0.239 (inactive),0.819,-0.0521,0.433,0.374,0.666
